Measurements from PubChem BioAssay (NCI).
This is part of a sample that, as a whole, favours compounds with a hit. Of some 83,000 tested, about 20% had one in any assay.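 Each cell line was grown in a 96-well plate and treated with one concentration of compound for 48 hours. Values below 10 were considered active.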 Active and inactive are the calls of the source.

Assays:
Experiment in all cases: NCI-60 one-dose screen, 48 h (100 = growth as untreated, 0 = no growth, -100 = all killed)
Conditions in all cases: 10 µM unless noted
[1] = tested on: NCI-H23 lung
[2] = tested on: NCI-H226 lung
[3] = tested on: NCI-H322M lung
[4] = tested on: HOP-62 NSCLC
[5] = tested on: NCI-H460 lung
[6] = tested on: HOP-92 NSCLC
[7] = tested on: NCI-H522 lung
[8] = tested on: A549/ATCC NSCLC
[9] = tested on: 786-0 renal
[10] = tested on: COLO 205 colon

Measured: growth

CCCOc1ccc(/C=N/Nc2cc(C)nc3ccc(Br)cc23)cc1
inactive: [1] 86.9% | [2] 93.3% | [3] 94.5% | [4] 92.7% | [5] 70.5% | [6] 67.9% | [7] 101% | [8] 94.6% | [9] 100% | [10] 44.8%

O=C(NCCc1ccccc1)Nc1ccc2cc3ccc(NC(=O)NCCc4ccccc4)cc3nc2c1
active: [7] -10.8%
inactive: [1] 10.3% | [2] 88.7% | [3] 19.2% | [4] 39.4% | [5] 16.8% | [6] 68.1% | [8] 73.8% | [9] 38.4% | [10] 10.8%

O=S(=O)(NCCNc1nccc(-c2c(-c3cccc(O)c3)nc3occn23)n1)c1cccc(F)c1
inactive: [1] 97.9% | [2] 105% | [3] 97.3% | [4] 121% | [5] 95.9% | [6] 93% | [7] 81.1% | [8] 92.6% | [9] 91.5% | [10] 30.1%

CC1(C)CC[C@]23CC[C@]4(C)[C@H](CC[C@@H]5[C@@]6(C)CCCNC(C)(C)[C@@H]6CC[C@]54C)[C@H]2[C@H]1OC3
active: [3] -21.4% | [5] -60.6% | [6] -37.2% | [7] 9.35% | [8] -45.6% | [9] -96.2% | [10] -68.2%
inactive: [1] 41.2% | [2] 34.8% | [4] 27.7%

CCN(CC)c1ccc(/C=N/NC(=O)CSc2nc3ccccc3c(=O)n2Cc2ccc(S(N)(=O)=O)cc2)c(O)c1
inactive: [1] 39.6% | [2] 31.1% | [3] 27.1% | [4] 21.2% | [6] 58.4% | [8] 29% | [9] 32.6%
active: [5] 6.78% | [7] -26.1% | [10] -2.18%

O=C(/C(=C/c1ccc([N+](=O)[O-])cc1)SCc1ccc(F)cc1)c1ccc(F)cc1
inactive: [1] 74.8% | [2] 86.9% | [3] 85.9% | [4] 93.6% | [5] 90.7% | [6] 90.2% | [7] 52.2% | [8] 91.4% | [9] 78.7% | [10] 94.7%

CC1=CCC(OC(=O)C(C)(O)CCC(O)(C(=O)OC2(C)C=CC(O)(C(C)C)CC2)C(C)C)(C(C)C)CC1 (stereo not given)
inactive: [1] 108% | [2] 106% | [3] 99.1% | [4] 99.8% | [5] 111% | [6] 109% | [7] 93.7% | [8] 101% | [9] 100% | [10] 116%

CC1=C(C(=O)/C=C/c2c[nH]c3ccccc23)C(c2ccccc2)NC(=S)N1 (stereo not given)
inactive: [1] 94.5% | [2] 80.4% | [3] 101% | [4] 97.9% | [5] 99.6% | [6] 90.1% | [7] 89% | [8] 106% | [9] 102% | [10] 121%

O=S(=O)(NCCNc1nccc(-c2c(-c3cccc(F)c3)nc3sccn23)n1)c1ccc(Br)cc1
inactive: [1] 72.6% | [2] 41.2% | [3] 61% | [4] 83.3% | [5] 27.8% | [6] 76.7% | [7] 62.6% | [8] 34.1% | [9] 50.6% | [10] 36.4%

COc1ccc(C/C(=C(\C)c2ccc(OCCN3CCCC3)cc2)c2ccc(OCCN3CCCC3)cc2)cc1
active: [5] 6.71% | [10] -25.8%
inactive: [1] 83.9% | [2] 84.4% | [3] 81.7% | [4] 80.3% | [6] 26.4% | [7] 56.8% | [8] 69.3% | [9] 69.1%

Cc1cnc(C(=O)Nc2nc3ccc(S(=O)(=O)Nc4ccc(C5(C(F)(F)F)CC5)cc4)cc3[nH]2)cn1
active: [5] 0.982% | [10] -1.76%
inactive: [1] 33.9% | [2] 13.2% | [3] 33.9% | [4] 21.1% | [6] 32.8% | [7] 16% | [8] 23.7% | [9] 26.2%

COc1ccc(-c2[nH][nH]c(=O)c2-c2nc3ccccc3s2)cc1
inactive: [1] 105% | [2] 98% | [3] 100% | [4] 104% | [5] 105% | [6] 108% | [7] 96.3% | [8] 107% | [9] 100% | [10] 112%

COc1cc2c(c(O)c1Cl)C(=O)c1c(O)cc(C[C@H](C)O)cc1[C@H]2[C@H]1c2cc(C[C@H](C)O)cc(O)c2C(=O)c2c1cc(OC)c(Cl)c2O
active: [1] 9.36% | [5] -0.266% | [6] -24.2% | [7] 5.59% | [10] -72.5%
inactive: [2] 19% | [3] 17.7% | [4] 12.4% | [8] 12.5% | [9] 14.3%

COc1ccc(/C=C(\C#N)n2nc3cccc(F)c3n2)cc1
inactive: [1] 101% | [2] 96.9% | [3] 98.6% | [4] 105% | [5] 106% | [6] 96.1% | [7] 93% | [8] 98.1% | [9] 96.6% | [10] 115%

O=C1/C=C/[C@@H](O)[C@@H]2C[C@@H](O)C[C@H]2/C=C/CCC[C@H](CCc2cccc3ccccc23)O1
inactive: [3] 25.2% | [4] 21.8% | [5] 12.2% | [6] 46.5% | [8] 19.3%
active: [1] -36% | [2] -62% | [7] -25.8% | [9] -44.7% | [10] -91.9%

CCCCCC(=O)Oc1ccc(/C(=C(\C)c2ccccc2)c2ccc(OCCN3CCCCC3)cc2)cc1
inactive: [1] 74.9% | [2] 93.5% | [3] 83.8% | [4] 87.7% | [5] 82.1% | [6] 91.2% | [7] 70.1% | [8] 77.5% | [9] 69.9% | [10] 34.4%

Nc1c(C(=O)Nc2cccc3cnccc23)sc2nc3c(cc12)C(=O)CCC3
inactive: [1] 92.6% | [2] 92.7% | [3] 102% | [4] 90.5% | [5] 78.2% | [6] 80.5% | [7] 40.4% | [8] 87.4% | [9] 91.3% | [10] 108%

O=C1Nc2ccc(F)cc2/C1=C\c1c(-c2ccccc2)nc2ccccn12
inactive: [1] 53.4% | [2] 91.5% | [3] 76.3% | [4] 72.5% | [5] 81.5% | [6] 72.7% | [7] 21.3% | [8] 71.7% | [9] 75.4% | [10] 91.9%

COc1cc(-c2n/c(=C\c3c(O)[nH]c4ccc(Cl)cc34)cc3c2=Nc2ccccc2-3)ccc1F
active: [4] 3.23% | [5] 0.147% | [6] -26.3% | [7] 3.18% | [8] -52.2% | [9] -56.8% | [10] 7.9%
inactive: [1] 17.2% | [2] 60.5% | [3] 66.5%

NC(=O)Nc1ccc(-n2cnc3cc(-c4ccc(O)cc4)ccc32)cc1
inactive: [1] 103% | [2] 110% | [3] 101% | [4] 104% | [5] 102% | [6] 149% | [7] 73.3% | [8] 96.8% | [9] 109%
active: [10] -20.8%

O=C(/C=C(/C=C/c1coc2ccccc12)OB(F)F)/C=C/c1coc2ccccc12
inactive: [1] 93.9% | [2] 105% | [3] 103% | [4] 113% | [5] 87.7% | [6] 91% | [7] 90.6% | [8] 91.6% | [9] 102% | [10] 95.9%

COc1ccc(/C=C/c2nc(Nc3cccc(NC(C)=O)c3)c3ccccc3n2)cc1
inactive: [1] 87.6% | [2] 82.3% | [3] 45.5% | [4] 82.1% | [5] 84.3% | [6] 69.4% | [7] 75.9% | [8] 55.4% | [9] 88.9% | [10] 105%

O=C(/C=C/c1c(-c2ccc(Cl)cc2)nn(-c2ccccc2)c1C(F)(F)F)c1ccc(Cl)cc1
inactive: [1] 80.8% | [2] 101% | [3] 93.3% | [4] 90.9% | [5] 82.3% | [6] 65.1% | [7] 78.9% | [8] 81.3% | [9] 95.9% | [10] 110%

NS(=O)(=O)c1ccc(Cn2c(SCC(=O)N/N=C/c3ccccc3O)nc3ccccc3c2=O)cc1
inactive: [1] 63.2% | [2] 57% | [3] 46.8% | [4] 35.5% | [5] 49.1% | [6] 54% | [8] 69.4% | [9] 71.1% | [10] 29.1%
active: [7] -1.28%

c1ccc2c(-c3c[nH]c4ccccc34)c3c(cc2c1)[nH]c1ccccc13
inactive: [1] 69.9% | [2] 86.2% | [3] 83.7% | [4] 60.4% | [5] 68.9% | [6] 83.3% | [7] 51.7% | [8] 62% | [9] 51.9% | [10] 83.3%

COc1cc(/C(C)=C(\c2ccc(Cl)cc2)c2ccc(OCCN(C)C)cc2)ccc1F
inactive: [1] 76.5% | [2] 91% | [3] 69% | [4] 87.6% | [6] 44.6% | [7] 80.2% | [8] 63.4% | [9] 65.7%
active: [5] 7.61% | [10] -33.8%
